Laboratory results from PubChem BioAssay AID1851 (National Center for Advancing Translational Sciences (NCATS), 2009).
Hit rate of the full screen: of about 16,000 compounds, about 2,600 (16%) were called active. Roughly 20% stayed inconclusive and do not appear here. Not all results are given here. A number with no mark means an inactive call. Calls come from the whole dose curve; as a rule, active = well fitted curve in the direction sought with a large enough effect; inconclusive = small, poorly fitted or top-dose-only effect, or effect the other way; inactive = no such curve, though single readings can be large or run the other way.

target: Cytochrome P450 2D6 (Homo sapiens) (UniProt P10635); assay: Cytochrome panel assay with activity outcomes; settings: recombinant CYP, pro-luciferin dealkylation, luminescence, p450-cyp2d6; series mostly up to 57.1 µM; activity, negative = inhibition: at the top concentration
Sequence (P10635 whole entry, looked up): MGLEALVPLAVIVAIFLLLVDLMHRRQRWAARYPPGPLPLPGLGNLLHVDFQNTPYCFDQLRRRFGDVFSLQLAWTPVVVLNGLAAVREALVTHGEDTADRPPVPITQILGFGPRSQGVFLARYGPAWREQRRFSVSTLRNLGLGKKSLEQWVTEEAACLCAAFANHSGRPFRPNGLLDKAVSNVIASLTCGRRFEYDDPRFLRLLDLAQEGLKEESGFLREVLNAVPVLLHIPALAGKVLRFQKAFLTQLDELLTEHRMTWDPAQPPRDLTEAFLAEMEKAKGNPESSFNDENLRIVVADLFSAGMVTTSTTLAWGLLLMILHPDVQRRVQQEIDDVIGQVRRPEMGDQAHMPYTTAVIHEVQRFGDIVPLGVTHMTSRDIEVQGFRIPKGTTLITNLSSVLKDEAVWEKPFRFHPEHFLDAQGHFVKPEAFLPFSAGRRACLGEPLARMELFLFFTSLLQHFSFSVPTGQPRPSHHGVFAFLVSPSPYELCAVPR
% is set by controls: 0 for no effect and ±100 for the full control effect.

In order of falling “activity, negative = inhibition” value:
1. Cc1cccc(NC2=NC(=S)N(c3ccc(C(=O)O)cc3)C23CCCCC3)c1  33.6%
2. COc1ccc2c(c1)-c1c(sn(-c3ccc(OC)c(OC)c3)c1=S)C(C)(C)N2  21.3%
3. NC1=NC(=O)/C(=C/c2cccs2)S1  20.3%
4. COc1ccccc1CCn1c(=O)c(-c2ccc(F)cc2)nc2cncnc21  12.9%
5. CCOC(=O)CC1NC(=O)c2ccccc21 (centres undefined)  11.6%
6. NC(=O)C(=O)O  9.07%
7. Cc1ccc(C(=O)N/C(=C/C=C/c2ccccc2)C(=O)NCc2ccco2)cc1  7.67%
8. CCCn1cnc2c1c(=O)n(CCCCC(C)=O)c(=O)n2C  5.76%
9. O=C(Cn1cccc1)NC1CCCCCC1  5.48%
10. COc1ccc(C(=O)O/N=C/c2ccc(S(=O)c3ccc(Cl)cc3)nc2)cc1 (centres undefined)  4.34%
11. CCOc1[nH]n(-c2ccc(Cl)cc2)c(=O)c1C=Nc1ccc(Cl)cc1  1.47%
12. COc1ccc(-c2nc3cnc(N4CCNCC4)nc3n(C3CC3)c2=O)cc1  1.04%
13. Cc1ccc(-n2c(C)nnc2SCC(=O)N2CCc3ccccc3C2)cc1C  0.438%
14. COc1ccccc1CN1C(=O)c2ccncc2C1=O  -1.12%
15. CC1=CC(=C2C(=O)c3ccccc3C2=O)C=C(C)O1  -1.34%
16. Cc1ccc(-n2ncc3c(=O)n(CC(=O)NCC4CCCO4)cnc32)cc1 (centres undefined)  -2.25%
17. CCOc1ccc(N/N=C(/C#N)C(N)=O)cc1  -4.83%
18. CCOC(=O)c1cn(-c2nc(-c3ccc(Cl)cc3)cs2)c2c(F)c(N3CC(C)OC(C)C3)c(F)cc2c1=O (centres undefined)  -6.02%
19. Cc1c(Br)cc(C(=O)NC2CCCCC2)c(C)c1C  -8.72%
20. CCCc1ccc(-c2cc(C(=O)NN3CCOCC3)c3ccccc3n2)cc1  -8.77%
21. C=CCn1c(SCC(=O)N2CC(=O)Nc3ccccc32)nc2scc(-c3ccccc3)c2c1=O  -13.4%
22. CCCn1nnnc1-c1cc(Cl)cc(Cl)c1  -16.5%
23. c1ccc(-c2nccc(-c3ccc(-n4cnc5ccccc54)cc3)n2)nc1  -20.9%
24. O=C(/C=C/Nc1ccccc1)c1ccc(Oc2ncccn2)cc1  -24.4%
25. CCn1c(C)nc2c1C(=O)c1ccccc1C2=O  -24.8%
26. CCOC(=O)c1sc(N(Cc2ccccc2)C(=O)CN2C(=O)CN(C)C2=O)nc1C  -26%
27. CCOC(=O)CSc1nnc(CSc2nc3sc4c(c3c(=O)[nH]2)CCCC4)n1-c1ccccc1  -29.7%

For `O=C(Cn1c(SCC(=O)N2CCc3ccccc3C2)nc2ccccc21)NC1CCCC1`, the AC50 was 25.1 µM (active).
`C=CCn1c(SCC(=O)N2CCc3ccccc3C2)nc2ccccc2c1=O` was tested, and the AC50 was 15.8 µM (active).
With `CC1=CC(=O)c2ccccc2C1=O` the AC50 was 7.94 µM (active).
`COc1ccccc1CNc1ncncc1-c1ccccc1OC` was tested, and the AC50 was 10 µM (active).
`COc1ccccc1CNc1ncncc1-c1ccoc1` was tested, and the AC50 was 20 µM (active).
`COc1ccccc1CNc1ncncc1-c1ccccc1C` was tested, and the AC50 was 10 µM (active).
For `COc1ccccc1CNc1ncncc1-c1ccccc1Cl`, the AC50 was 2 µM (active).
With `OCCN1CCN(CCOc2cccc(Cl)c2)CC1` the AC50 was 5.01 µM (active).
With `COc1cccc([C@H]2Oc3ccc(OC)cc3/C(=N\O[C@@H]3O[C@H](COC(C)=O)[C@H](OC(C)=O)[C@H](OC(C)=O)[C@H]3OC(C)=O)[C@@H]2O)c1` the AC50 was 3.16 µM (active).
With `COc1ccc(O[C@H]2C=C[C@@H](c3ccccc3)O[C@H]2COC(=O)CC/C(C)=N/O[C@@H]2O[C@H](COC(C)=O)[C@H](OC(C)=O)[C@H](OC(C)=O)[C@H]2OC(C)=O)cc1` the AC50 was 3.16 µM (active).
With `CC(=O)OC[C@H]1O[C@@H](O/N=C(\C)CCC(=O)OC[C@@H]2O[C@H](C#Cc3ccccc3)C=C[C@@H]2Oc2ccc(C)cc2)[C@H](OC(C)=O)[C@@H](OC(C)=O)[C@H]1OC(C)=O` the AC50 was 3.98 µM (active).

In order of rising activity, negative = inhibition:
1. COc1ccc(O[C@H]2C=C[C@@H](c3ccccc3)O[C@H]2CO/N=C2/c3cc(OC)ccc3O[C@@H](c3cccc(OC)c3)[C@H]2O)cc1  -21.5% [at 11.4 µM]
2. C=CCSc1nc2ccccc2c(=O)n1Cc1ccco1  -11.2% [at 11.4 µM]
3. CO[C@H]1COC(=O)[C@H]2CCCN2C(=O)C/C=C\[C@@H](C)[C@H](OC)COC(=O)C/C=C\[C@@H]1C  -7.59% [at 11.4 µM]
4. COc1ccc(O[C@H]2C=C[C@@H](c3ccccc3)O[C@H]2CO/N=C\C[C@@H]2C=C[C@H](OC(C)=O)[C@H](COC(C)=O)O2)cc1  -5.75% [at 11.4 µM]
5. CO[C@@H]1COC(=O)[C@H]2CCCN2C(=O)[C@@H](C)COC(=O)C/C=C\[C@H]1C  -1.92% [at 11.4 µM]
6. CCCNC(=O)OC[C@@H]1O[C@H](CCO/N=C2\c3cc(OC)ccc3O[C@H](c3cccc(OC)c3)[C@H]2O)C=C[C@@H]1Oc1ccc(OC)cc1  -1.45% [at 11.4 µM]
7. OC[C@@H]1O[C@@H](n2cnc3c(SCc4ccccc4)ncnc32)[C@@H](O)[C@H]1O  -0.968% [at 11.4 µM]
8. C[C@@H](c1ccccc1)N1C(=O)[C@H]2[C@H]3[C@H](O)[C@H](O)C/C(=N/OC[C@@H](O)COCc4ccco4)[C@H]3CC[C@@H]2C1=O  -0.906% [at 11.4 µM]
9. O=C(O)c1cccc(OCCO)c1  5.58% [at 11.4 µM]
10. C/C(CCC(=O)OC[C@@H]1O[C@H](C#Cc2ccccc2)C=C[C@@H]1Oc1ccc(C)cc1)=N/OC[C@@H](O)COCc1ccco1  5.64% [at 11.4 µM]
11. COc1ccc(O[C@H]2C=C[C@@H](c3ccccc3)O[C@H]2CO/N=C(/C)CCC(=O)OC[C@@H]2O[C@H](c3ccccc3)C=C[C@@H]2Oc2ccc(OC)cc2)cc1  8.39% [at 11.4 µM]
12. C[C@H]1CN(CCO)CCN1c1ccccc1  11.2% [at 11.4 µM]
13. CC(=O)OC[C@@H]1O[C@H](CCO/N=C(\C)CCC(=O)OC[C@@H]2O[C@H](C#Cc3ccccc3)C=C[C@@H]2Oc2ccc(C)cc2)C=C[C@@H]1OC(C)=O  15.9% [at 11.4 µM]
14. CC1=C[N+](=O)c2ccccc2[N+]1=O  22.3% [at 11.4 µM]

In order of rising “activity, negative = inhibition” value:
1. O=C(CCCCC(=O)Nc1c(I)cc(I)c(C(=O)O)c1I)Nc1c(I)cc(I)c(C(=O)O)c1I  -0.733% [at 25.6 µM]
2. Nc1ccc(S(=O)(=O)Nc2ccc(Cl)nn2)cc1  6.78% [at 25.6 µM]
